# Laboratory results as given in PubChem BioAssay AID2546 (National Center for Advancing Translational Sciences (NCATS), 2010).
# Hit rate of the full screen: of about 310,000 compounds, about 11,000 (3.5%) were called active. Roughly 8% stayed inconclusive and do not appear here. Only a selection was taken, and actives are over-represented in it overall. Values without a mark were called inactive. The call rests on the fitted dose curve; in most records, active means well fitted inhibition curve with a large enough effect; inconclusive means small, poorly fitted or top-dose-only effect, or effect the other way; inactive means flat fitted curve, though single readings scatter.
# Assay: VP16 counterscreen qHTS for inhibitors of ROR gamma transcriptional activity;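 further: Gal4-VP16 expression switched on by copper sulfate through the metallothionein promoter; nearly all actives have a fitted effect of over 50% in size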
# Settings: Drosophila S2 Gal4-VP16 UAS-luciferase, luminescence, 20 h; series mostly up to 53.6 µM; activity, negative = inhibition: at the top concentration
# On the % scale 0 is the no-effect control and ±100 the full control effect; potency means the concentration at half of the fitted maximal effect.
SMILES,"activity, negative = inhibition",Potency
Cc1cc(NC(=O)CCN2CCN(Cc3ccccc3)CC2)ccc1Br,-8.54%,–
CN(C)S(=O)(=O)c1ccc(NC(=O)N2CCOCC2)cc1,-9.25%,–
NS(=O)(=O)c1ccc(CCNC(=O)c2nc(CS(=O)(=O)c3ccc(Cl)cc3)no2)cc1,0.186%,–
COc1ccc(C(=O)NC(C)CCc2ccccc2)c(OC)c1 (stereo not drawn),14.5%,–
Cc1cc(N2C(=O)C(O)=C(C(=O)c3ccc(C)o3)C2c2ccc(OCc3ccccc3)cc2)no1 (stereo not drawn),0.706%,–
COc1ccccc1N1CCN(S(=O)(=O)c2ccc3c(c2)NC(=O)CS3)CC1,1.7%,–
COc1ccc2[nH]c(C(=O)N/N=C/c3cc(OC)c(OC)c(OC)c3)cc2c1,-4.9%,–
Cc1ccccc1N1CCN(C2CCCN(C(=O)c3cn4c(C)cccc4n3)C2)CC1 (stereo not drawn),2.74%,–
CCOC(CNC(=O)C1CCN(S(=O)(=O)c2ccc3nc4c(c(C(=O)O)c3c2)CC(C)CC4)CC1)OCC (stereo not drawn),-5.96%,–
CC(=O)c1ccc(NC(=O)c2ccc(-n3cncn3)c([N+](=O)[O-])c2)cc1,-10.1%,–
O=c1[nH]c(=S)[nH]c2[nH]c(=S)[nH]c12,3.04%,–
CSCc1nnc(NC(=O)c2ccc(S(=O)(=O)N3CCCCC3C)cc2)o1 (stereo not drawn),–,1.41 µM (active)
Cc1nc2cc3c(cc2s1)OCO3,-16.5%,–
COc1ccccc1Oc1nc(-c2cccnc2)nc2ccccc12,9.33%,–
CCOc1ccc(/C=N/NC(N)=S)cc1,–,10 µM (active)
O=C(NC1CCCC1)C(c1c(F)cccc1Cl)N(C(=O)c1csnn1)C1CC1 (stereo not drawn),2.27%,–
C/C(=N\NC(=S)NC(C)C)c1ccc(C(C)(C)C)cc1,–,3.98 µM (active)
COC(=O)C1CCN(C(=O)c2ccc3oc(Cc4ccc(Cl)cc4)nc3c2)CC1,6.36%,–
O=C(/C=C/c1ccco1)NC(=S)N1CCCCC1,–,22.4 µM (active)
Cc1cccc(-n2ncc(C#N)c2-n2cccc2)c1,5.67%,–
Fc1ccc(CSc2nnc(-c3cc4c(s3)-c3ccccc3CC4)o2)cc1,-1.37%,–
CC(C)[C@H](NC(=O)N1CCn2c1nc1ccccc12)C(=O)NCCc1ccccc1,0%,–
NS(=O)(=O)c1cccc(NC(=O)CSc2nc3ccccc3n2-c2ccccc2)c1,-0.867%,–

SMILES,"activity, negative = inhibition",Potency
CCC1CCCCN1C(=S)Nc1ccc(S(=O)(=O)Nc2ncccn2)cc1 (stereo not drawn),-18.2%,–
CCC1(CC)NC(=O)N(Cc2nc3ccccc3s2)C1=O,–,3.55 µM (active)
CCn1c(/C=N/NC(=O)c2ccc(OC)cc2)nc2ccccc21,-93%,–
CCOC(=O)c1c(S(=O)(=O)Nc2cccc(Cl)c2)c(C)n(C)c1C,-12%,–
CC(=O)c1ccc(N2CCN(C(=O)C3CCN(S(=O)(=O)c4ccc5c(c4)CC(C)N5C(=O)C4CC4)CC3)CC2)cc1 (stereo not drawn),-8.05%,–
O=C(CN(C(=O)CCC(=O)Nc1nccs1)c1ccc(F)cc1)NCc1ccc2c(c1)OCO2,-4.7%,–
CC(C)(C)C(=O)Cn1c(NCCO)nc2ccccc21,-14.2%,–
COc1ccc2[nH]cc(CCN3C(=O)c4ccc(C(=O)O)cc4C3=O)c2c1,-9%,–
O=C(NCc1ccccc1Cl)C1CCN(S(=O)(=O)c2cccc3nonc23)CC1,-5.38%,–
CCSc1nnc(-c2cc3c(s2)-c2ccccc2CC3)o1,–,2.51 µM (active)
CC(C)CNS(=O)(=O)c1ccc(CCC(=O)NCc2ccc(Cl)cc2)cc1,-5.64%,–
COc1ccc(Nc2ncnc3sc(C)cc23)cc1,-8.4%,–
COc1ccc(-c2nn(-c3ccccc3)cc2C(=O)Nc2nc(CC(C)=O)ns2)cc1,–,12.6 µM (active)
CC(C)c1ccc(NC(=O)C2CCCN(S(=O)(=O)c3cccnc3)C2)cc1 (stereo not drawn),12.4%,–
COc1ccc(-c2cc(C(=O)N3CCN(Cc4ccc5c(c4)OCO5)CC3)on2)cc1OC,-0.461%,–
O=C(Nc1nnc(C2=COCCO2)o1)c1ccc([N+](=O)[O-])s1,–,3.16 µM (active)
Cc1c(C(=O)N2CCCc3ccccc32)oc2ccccc12,-1.3%,–
CCCOc1ccc(C(=O)NCCc2ccccc2)cc1,–,14.1 µM (active)
O=C(Nc1ccc(C(=O)NCc2ccccc2Cl)cc1)C1=CSCCO1,-5.26%,–
O=C(Nc1ccn(Cc2ccccc2)n1)c1cccc(F)c1,-24.1%,–
CCOC(=O)c1c(C)[nH]c2c1-c1ccccc1C(=O)C2=O,–,2.82 µM (active)
CCC(=O)Nc1ccc(C(=O)Nc2ccc3c(c2)C(=O)N(CC2CCCO2)C3=O)cc1 (stereo not drawn),-24.9%,–
C/C(=N\NC(=O)c1nc(C)cc(C)n1)c1ccccc1,-5.35%,–

SMILES,"activity, negative = inhibition",Potency
CC(=O)c1ccc(N2CCN(CC(=O)Nc3ccccc3N3CCOCC3)CC2)cc1,-11.4% [at 10 µM],–
Cc1cc(S(=O)(=O)c2cc3ccc(O)c(C)c3oc2=O)ccc1F,-6.11%,–
CN(CC1CCCO1)S(=O)(=O)c1ccc(C(=O)Nc2ccc(F)cc2)cc1 (stereo not drawn),0%,–
Oc1ccc2ccccc2c1N=Nc1nccs1,–,3.55 µM (active)
Cc1cccc(OCC(=O)NCCCNC(=O)c2ccccn2)c1,4.73%,–
COC(=O)Cc1ccc(NC(=S)NCc2ccco2)cc1,-2.3%,–
O=C(Nc1ccccc1F)c1ccc2c(c1)OCO2,-8.17%,–
O=C(O)CCC(=O)NCc1ccc2[nH]c3c(c2c1)CCCC3,0.514%,–
COc1ccccc1C(=O)N(C1=NC(C)CS1)c1ccc(Cl)cc1 (stereo not drawn),-11.6%,–
O=C(NC(=S)N1CCN(Cc2ccccc2)CC1)c1ccccc1,–,3.55 µM (active)
Cc1ccc2nc(N(CCN(C)C)C(=O)C3=COCCO3)sc2c1,19.1%,–
O=C(NCCN1CCOCC1)c1ccc(/C=C2\Sc3ccccc3N(Cc3ccc(F)cc3)C2=O)cc1,-28.8%,–
C/C(=N\NC(=O)Cc1ccc(F)cc1)c1ccc(F)cc1,-9.44%,–
Cc1cc(OCc2cc(C(=O)NCc3cc(C(C)C)no3)no2)cc(C)c1Cl,-8.7%,–
Cc1c2cnn(CC(=O)NCCCN3CC(C)CC(C)C3)c(=O)c2c(C)n1Cc1ccc(Cl)cc1 (stereo not drawn),-1.41%,–
COc1ccc(-n2nc(C(=O)NCC(=O)N3CCCCCC3)c3ccccc3c2=O)cc1Cl,1.85%,–
COc1ccc(CC(=O)N/N=C/c2cc([N+](=O)[O-])cc(Br)c2O)cc1,–,3.16 µM (active)
Cc1ccc(S(=O)(=O)NCc2ccc(C(=O)NC3CCC(C)CC3)cc2)cc1 (stereo not drawn),-9.72%,–
CC1CCN(c2ccc(C(=O)NCc3ccc4c(c3)OCO4)cc2[N+](=O)[O-])CC1,2.28%,–
COc1ccc(OC)c(C(=O)CSc2nnc(-c3cccs3)o2)c1,–,15.8 µM (active)
Fc1cc(F)c2nc(N3CCOCC3)sc2c1,-0.814%,–
CCCCOc1ccc(C(C)(O)CCN2CCOCC2)cc1 (stereo not drawn),3.9%,–
